Hits are enriched below; roughly 1.1% of the tested compounds scored in any of these assays.
Hsp90 inh = displaces geldanamycin probe from tumor Hsp90; P07900; NCI-N417 lysate Hsp90, Cy3B-geldanamycin FP displacement; inhibition, % at 30 µM; 64,000 compounds, 0.35% hits; AID 429;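 active = inhibition above 50%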;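 note: 0% = tracer plus lysate wells and 100% = tracer alone without lysate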
HePTP inhibitor = inhibitors of human HePTP phosphatase. recombinant HePTP phosphatase activity, OD absorbance. AID 521. P35236. inhibition, % at 20 µM. 110,000 compounds, 0.64% hits; in the data active = inhibition above about 50%;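 note: plate controls were vehicle for no effect and reference inhibitor for full effect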
Target sequence (P35236 whole entry, looked up): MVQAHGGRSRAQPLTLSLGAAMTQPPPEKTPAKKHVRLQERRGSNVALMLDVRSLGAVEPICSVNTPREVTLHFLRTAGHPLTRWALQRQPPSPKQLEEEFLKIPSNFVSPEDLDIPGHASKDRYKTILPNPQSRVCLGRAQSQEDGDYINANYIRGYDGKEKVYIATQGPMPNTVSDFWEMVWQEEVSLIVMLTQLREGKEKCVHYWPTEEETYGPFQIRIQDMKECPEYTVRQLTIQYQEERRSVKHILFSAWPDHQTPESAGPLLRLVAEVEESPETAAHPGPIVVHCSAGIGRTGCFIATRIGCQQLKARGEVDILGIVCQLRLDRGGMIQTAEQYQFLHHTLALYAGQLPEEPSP
TNAP act DEA = activates human TNAP at intermediate phosphate acceptor concentration; activation factor at 20 µM; 64,000 tested, under 10 active; purified TNAP, CDP-star luminescence, 100 mM DEA, 30 min; active compounds read high; scale: 0 levamisole-inhibited, 1 vehicle-only enzyme; P05186;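 active = activation factor of at least 2 at 20 µM, relative to controls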
MT1-MMP txn act = MT1-MMP promoter transcription activation | HT1080 MT1-MMP promoter luciferase reporter, luminescence, overnight; active compounds read high | activation factor at 10 µM | 86,000 compounds, 0.16% hits;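 active = activation factor of at least 2 for MT1-MMP transcription at 10 µM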
Ec RNAP inh = blocks E. coli RNA polymerase transcription. AID 559. 62,000 compounds, 0.2% hits. inhibition, %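 (tested at 10 µM)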. fluorescence transcription assay. P0A8V2; in the data active = inhibition above about 20%;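 note: 0% = enzyme without compound and 100% = no enzyme blank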
Her2 expr inh = inhibitors of human Her2 kinase expression; AID 645; SKBR-3 HER2 protein level, AlphaScreen, 18-24 h; active compounds read low; 65,000 compounds, 0.69% hits; P04626; HER2 level % of control, % at 10 µM;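 active = HER2 level under 5% of the carrier-only control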;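 note: 100% = DMSO carrier and 0% = 500 nM PU-H71 HSP90 inhibitor; lower value means stronger loss of Her2 protein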
* marks the source's active call; other numbers are inactive results; · = no result shown.

SMILES	Hsp90 inh	HePTP inhibitor	TNAP act DEA	MT1-MMP txn act	Ec RNAP inh	Her2 expr inh
COc1ccc(/C=C2/N=C(c3ccc(Br)cc3)OC2=O)cc1	·	-16	·	·	·	·
Cc1ccc(NC(=O)c2c(-c3ccccc3)noc2C)cc1C	·	104*	·	·	·	·
Cc1ccc(S(=O)(=O)/N=C/c2ccc(Cl)cc2Cl)cc1	·	6	·	·	·	·
COc1ccc(C(=O)N2CCN(Cc3cccc(F)c3)CC2)cc1OC	·	3	·	·	·	·
Cc1c(C(=O)O)cccc1-n1c(C)ccc1C	·	104*	·	·	·	·
Cc1nn(C)cc1/C=C/C(=O)c1cccs1	·	·	·	2.5*	·	·
O=c1/c(=C\c2cn[nH]c2-c2ccccc2)sc2nc3ccccc3n12	·	50*	·	·	·	·
O=C(/C=C/c1ccccc1)NC(=S)Nc1ccc(NC(=O)c2ccco2)c(Cl)c1	·	5	·	·	·	·
O=C(CC1S/C(=N\N=C\c2cccs2)NC1=O)Nc1ccc(C(=O)O)cc1 (stereo unspecified)	·	90*	·	·	·	·
CC(=O)Nc1cccc(NC(=O)c2c(-c3ccccc3Cl)noc2C)c1	4	8	0.9	1.2	3	-19*
CC(C)(C)c1ccc(S(=O)(=O)Nc2nc3ccccc3s2)cc1	·	-10	·	·	·	·
CCC(C)NCCNc1cc(OC)cc2cccnc12 (stereo unspecified)	127*	·	·	·	·	·
O=C1OC(/C=C/c2ccccc2)=NC/1=C/c1ccc(-c2ccc3c(c2)C(=O)NC3=O)o1	·	71*	·	·	·	·
Brc1ccc(/C=N/c2ncn[nH]2)cc1	·	-13	·	·	·	·
Cc1ccc(-n2c(CNc3ccc(F)cc3)nnc2SCC(=O)N2CCCC2)cc1	0	6	0.9	1.1	36*	95
CCOC(=O)c1sc2nc(NC(=O)COc3ccccc3)sc2c1C	-3	-2	1	1.1	-3	101
COc1ccccc1-c1nnc2n1N=C(c1ccc(O)c(O)c1)CS2	65*	10	0.6	0.5	3	57
COc1ccc(/C=C2/SC(=S)NC2=O)cc1OCc1ccc(Cl)cc1	·	10	·	·	·	·
COc1ccc(C(=O)CSC2=C(C#N)C3(CCCCC3)C(C#N)=C(N)N2)cc1	-12	-3	0.8	1	3	40
COc1ccc(-c2cn3ccc4ccccc4c3n2)cc1	·	·	·	2.5*	·	·
CCOc1ccc(C(=O)CSc2nnc3ccccn23)cc1	·	·	·	1.2	·	·
CCN(CC)CC(O)Cn1c2c(c3ccccc31)CCCC2=O (stereo unspecified)	·	5	·	·	·	·
CC(C)c1cc(Nc2cccc(O)c2)cc(C(C)C)c1O	72*	5	0.8	1.5	4	83
C(=N\N1CCN(c2ccccc2)CC1)/c1ccc(OCc2ccccc2)cc1	·	4	·	·	·	·
N#Cc1nc(-c2ccc([N+](=O)[O-])cc2)oc1NCc1ccccc1	·	-8	·	·	·	·
SMILES	Hsp90 inh	HePTP inhibitor	TNAP act DEA	MT1-MMP txn act	Ec RNAP inh	Her2 expr inh
O=S(=O)(c1cc(Cl)cc(Cl)c1O)c1cc(Cl)cc(Cl)c1O	·	15	·	·	·	·
O=C(O)c1ccc(NC(=O)c2cc(NC(=O)c3ccc(C(=O)O)cc3)cc(C(=O)Nc3ccc([N+](=O)[O-])cc3)c2)cc1	·	101*	·	·	·	·
CC(C(=O)NN)C1=NC(C)(C)Cc2ccccc21 (stereo unspecified)	·	54*	·	·	·	·
CCCOc1c(I)cc(C2C3=C(CC(C)(C)CC3=O)OC3=C2C(=O)CC(C)(C)C3)cc1OC	·	6	·	·	·	·
CCCCn1c(NC(C)=O)c(C#N)c2nc3ccccc3nc21	-14	10	0.9	0.9	-9	74
Cc1ccc(N=C2NC(=O)/C(=C/c3cccc(O)c3)S2)cc1Cl	·	60*	·	·	·	·
O=C(O)c1cc(-c2ccc(/C=C/c3cc(C(F)(F)F)[nH]c(=O)n3)o2)ccc1Cl	·	65*	·	·	·	·
O=C(CC1Nc2ccccc2NC1=O)Nc1ccc(O)cc1 (stereo unspecified)	·	5	·	·	·	·
CC(C)(C)OC(=O)N[C@@H](Cc1ccccc1)c1nnc(S(=O)(=O)Cc2cccc(F)c2)o1	2	-5	1	1.1	2	-16*
COc1cc(/C=C2\C(=O)N(c3cccc(C(=O)O)c3)N=C2C)c([N+](=O)[O-])cc1OC	·	75*	·	·	·	·
COc1cccc(-n2nnnc2SCC(=O)Nc2ccc(C(C)=O)cc2)c1	·	·	·	1.1	·	·
Nc1ccc(O)c(-c2nc3ccccc3s2)c1	2	2	0.9	2.1*	1	72

Screens: PubChem BioAssay, several laboratories
